From PubChem BioAssay (Tox21) come the findings set out here.

Several values for one entry are separate records, joined by “and”; a condition that tells them apart may be missing. Identical values can stand only once. Inconclusive results are not listed. Activity calls are given as the source filed them. Unless noted, calls follow the shape of the dose curve; as a rule, active = well fitted curve in the direction sought with a large enough effect in the repeat runs; inconclusive = weak or mixed curves; inactive = no such curve, though single readings can be large; an effect the other way counts as inactive or inconclusive.

A short description of assay [1]: qHTS assay for small molecule agonists of the p53 signaling pathway (AID 651631; calls by dose curve; also: nearly all actives have a fitted effect of over 15% in size; also: potency is read from the fitted curve at half-maximal effect). The procedure, abridged: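 Readout was fluorescence from the LiveBLAzer FRET substrate, applied for 2 h at room temperature after 16 h compound exposure at 37 °C. Cells were the p53RE-bla HCT-116 line, with beta-lactamase driven by p53 response elements.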
A short description of assay [2]: qHTS assay for small molecules that induce genotoxicity in human embryonic kidney cells expressing luciferase-tagged ATAD5 (AID 651632). Also: nearly all actives have a fitted effect of over 15% in size. Also: potency is read from the fitted curve at half-maximal effect. The procedure, abridged: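 DMSO vehicle served as the control. HEK293T reporter cells, 16 hr at 37C, then 30 min Amplite at room temperature; ATAD5 induction is measured as luciferase activity.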
The nature of assay [3]: qHTS assay for small molecule agonists of the p53 signaling pathway - cell viability (AID 651633; calls by dose curve; also: series mostly up to about 83 µM; nearly all actives have a fitted effect of over 30% in size). An outline of the steps:
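p53RE-bla cells, seeded at 4,000 per well and rested 5 h at 37 C/5% CO2, received compounds in DMSO for 16 h at 37 C. CellTiter-Glo was then added, and luminescence was read after 30 min at room temperature to gauge cytotoxicity.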

The nature of assay [4]: qHTS assay for small molecules that induce genotoxicity in human embryonic kidney cells expressing luciferase-tagged ATAD5 - cell viability (AID 651634; calls by dose curve; also: nearly all actives have a fitted effect of over 25% in size). The procedure, abridged: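 Here HEK293T cells with the ATAD5 luciferase reporter are incubated with test compounds for 15.5 hr, and cytotoxicity is then gauged by measuring protease activity in live cells using fluorescence.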
On the technique in general: In qHTS, concentration-response curves come from the screen itself.

Assay [5] can be described thus: qHTS assay for small molecule disruptors of the mitochondrial membrane potential - cell viability (AID 720634; calls by dose curve;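 also: human HepG2 liver cancer cells; series mostly up to about 83 µM; nearly all actives have a fitted effect of over 20% in size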). An outline of the steps:
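Viability of HepG2 cells is scored from ATP content by luminescence; cells are exposed to compound for 1 hr at 37 C and 5% CO2, then dosed with m-MPI dye before the CellTiter-Glo reagent.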

The nature of assay [6]: qHTS assay for small molecule disruptors of the mitochondrial membrane potential (AID 720635). Also: potency is read from the fitted curve at half-maximal effect. The procedure, abridged:
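HepG2 cells (2,000/well) attached overnight at 37C, then took compound for 1 hr at 37C, 5% CO2. Mito-MPS dye was added for 30 min; fluorescence was read at 490/535 nm (monomers) and 540/590 nm (aggregates).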

The nature of assay [7]: qHTS assay to test for compound auto fluorescence at 590 nm (red) in HepG2 cells (AID 720674). An outline of the steps:
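Rose Bengal sodium served as the red fluorophore standard. HepG2 monolayers (overnight attachment, MEM with 10% FBS) were exposed to test compounds for 1 hr at 37 C and read at Ex 540/Em 590 nm.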

Assay [8] in a line: qHTS assay to test for compound auto fluorescence at 535 nm (green) in HepG2 cells (AID 720675).
Assay [9] can be described thus: qHTS assay to test for compound auto fluorescence at 460 nm (blue) in HEK293 cells (AID 720678). The procedure, abridged: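 HEK293 cells (2,000/well, medium with 10% dialyzed FBS) attached 4-5 hr, then exposed to compound overnight at 37C, 5% CO2. Blue fluorescence read at 405/460 nm, with triamterene as reference fluorophore.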
Assay [10] is described as follows: qHTS assay to test for compound auto fluorescence at 590 nm (red) in HEK293 cells (AID 720679). The procedure, abridged: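 HEK293 cells (2,000/well, 10% dialyzed FBS) attached 4-5 hr, then dosed with compound or DMSO and incubated overnight at 37C, 5% CO2. Red fluorescence read at 540/590 nm, Rose Bengal sodium as reference fluorophore.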
Assay [11] is described as follows: qHTS assay to test for compound auto fluorescence at 535 nm (green) in HEK293 cells (AID 720680).
A short description of assay [12]: qHTS assay to test for compound auto fluorescence at 460 nm (blue) in HEK293 cell free culture (AID 720681). The procedure, abridged:
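Test compounds were pinned into cell-free culture medium (DMEM with 10% FBS) and fluorescence was read directly at Ex/Em 405/460 nm. Signals were expressed as fluorescence equivalents of triamterene, with DMSO vehicle as control.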

Assay [13] is described as follows: qHTS assay to test for compound auto fluorescence at 535 nm (green) in HEK293 cell free culture (AID 720682). The procedure, abridged: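 Compounds were pin-transferred into cell-free DMEM with 10% FBS, and green fluorescence was read at excitation 485 nm and emission 535 nm. Intensities were expressed as fluorescein-equivalent values.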
A short description of assay [14]: qHTS assay to test for compound auto fluorescence at 590 nm (red) in HEK293 cell free culture (AID 720683). The procedure, abridged: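 Tox21 10K library compounds were pinned into cell-free DMEM with 10% FBS and fluorescence was read at excitation 540 nm. Activity is expressed as Rose Bengal sodium equivalency.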
Assay [15] is described as follows: qHTS assay to test for compound auto fluorescence at 590 nm (red) in HepG2 cell free culture (AID 720684). An outline of the steps: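 Readout: intrinsic compound fluorescence at 590 nm emission after 540 nm excitation, scaled to Rose Bengal sodium. Matrix was cell-free MEM with 10% FBS; DMSO vehicle wells served as control.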
The nature of assay [16]: qHTS assay to test for compound auto fluorescence at 460 nm (blue) in HepG2 cell free culture (AID 720685). An outline of the steps:
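Cell-free plates of MEM plus 10% FBS received 23 nL compound or DMSO vehicle; blue-channel (405/460 nm) intensity scored against triamterene as reference fluorophore.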

Assay [17] in a line: qHTS assay to test for compound auto fluorescence at 535 nm (green) in HepG2 cell free culture (AID 720686).
Assay [18] can be described thus: qHTS assay to test for compound auto fluorescence at 460 nm (blue) in HepG2 cells (AID 720687). An outline of the steps:
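Cells (2,000/well in MEM with 10% FBS) attached overnight at 37 C, then were exposed to compound or DMSO for 1 hr at 37 C, 5% CO2. Fluorescence read at Ex/Em 405/460 nm, expressed as triamterene-equivalent signal.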

Assay [19] deals with Glucocorticoid receptor (Homo sapiens) (UniProt P04150). Put plainly: qHTS assay to identify small molecule agonists of the glucocorticoid receptor (GR) signaling pathway (AID 720691; active = well fitted activation curve with a large enough effect in the signal ratio in the repeat runs, not every such curve was filed as active; the % refers to the signal ratio). The procedure, abridged: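 Compounds in DMSO, alongside positive controls, were added to GR-bla HeLa reporter cells and incubated 18 h at 37 C; GRE-driven beta-lactamase was detected by fluorescence after 2 h with FRET substrate at room temperature.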
Chain of Glucocorticoid receptor (Homo sapiens) (P04150 whole entry, looked up): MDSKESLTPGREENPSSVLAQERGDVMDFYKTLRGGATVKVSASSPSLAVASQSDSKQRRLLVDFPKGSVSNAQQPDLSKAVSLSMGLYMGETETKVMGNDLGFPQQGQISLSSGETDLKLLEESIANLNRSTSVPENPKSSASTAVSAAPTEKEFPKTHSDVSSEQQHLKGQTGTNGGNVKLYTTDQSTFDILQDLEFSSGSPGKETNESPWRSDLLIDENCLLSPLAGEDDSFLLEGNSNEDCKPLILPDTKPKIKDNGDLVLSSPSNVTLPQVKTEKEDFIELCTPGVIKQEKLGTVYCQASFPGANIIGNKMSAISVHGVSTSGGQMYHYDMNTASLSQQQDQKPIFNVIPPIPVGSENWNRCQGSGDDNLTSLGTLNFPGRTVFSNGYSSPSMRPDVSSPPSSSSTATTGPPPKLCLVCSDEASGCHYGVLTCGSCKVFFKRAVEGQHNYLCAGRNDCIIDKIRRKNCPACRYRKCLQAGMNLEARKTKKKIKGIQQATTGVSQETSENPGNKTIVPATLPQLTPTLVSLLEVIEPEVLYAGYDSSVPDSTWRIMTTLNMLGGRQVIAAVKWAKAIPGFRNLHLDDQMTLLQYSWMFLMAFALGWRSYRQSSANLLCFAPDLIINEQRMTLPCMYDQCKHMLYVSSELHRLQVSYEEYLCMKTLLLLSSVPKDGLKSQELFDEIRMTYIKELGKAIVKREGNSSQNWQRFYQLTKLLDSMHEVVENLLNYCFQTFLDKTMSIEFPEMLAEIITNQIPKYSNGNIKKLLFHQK

Assay [20] shares this target. Put plainly: qHTS assay to identify small molecule antagonists of the glucocorticoid receptor (GR) signaling pathway (AID 720692; active = well fitted inhibition curve with a large enough effect in the signal ratio in the repeat runs, not every such curve was filed as active; the % refers to the signal ratio). The procedure, abridged:
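In a 1536-well cell format, compounds were added 4 h after seeding GR-bla HeLa cells, together with dexamethasone at 5 nM final; reporter activity was measured by FRET-substrate fluorescence following 18 h at 37 C.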

`Cc1ccccc1[N+](=O)[O-]`: the Potency entry in assay [1], in [2], in assay [3], in assay [4], in [5] and in assay [6] was “inactive” each time. The Potency result in assay [19] and in assay [20] was “inactive” in each case. In addition, the call in assay [7], in [8], in [9], in assay [10], in assay [11] and in assay [12] was inactive. In addition, the outcome in assay [13], in assay [14], in assay [15], in assay [16], in assay [17] and in [18] was inactive.
Take `O=C1C=CC(=O)C=C1`: the Potency entry in assay [1], in [2], in [3], in [4], in assay [5] and in assay [6] was “inactive” throughout. The outcome in [7], in [8], in assay [9], in assay [10], in [11] and in [13] was inactive. Also, the call in assay [14], in assay [16], in assay [17] and in assay [18] was inactive.
`NCc1cccnc1`: the Potency entry in [1], in assay [2], in assay [3], in [4], in assay [5] and in [6] was “inactive” each time. In addition, the result in assay [9], in [10], in assay [11], in assay [12], in assay [13] and in [14] was inactive. The result in [15], in assay [16], in assay [17] and in [18] was inactive.
For the compound `Clc1nc(Cl)nc(Cl)n1`, the Potency result in assay [1], in assay [2], in [3], in assay [4], in assay [5] and in [6] was “inactive” throughout. Moreover, the Potency result in assay [19] and in assay [20] was “inactive” in each case. Further, the call in assay [7], in assay [8], in assay [9], in assay [10], in assay [12] and in [13] was inactive. In addition, the compound was classed as inactive in assay [14], in assay [16], in [17] and in assay [18].
For `CN(C)c1ccc(C(=O)c2ccc(N(C)C)cc2)cc1`, the Potency in [1] is 605 nM (active) and 273 nM (active); in assay [2], 27 µM (active); in assay [6] it was 53.9 µM (active). The Potency result in [3], in assay [4] and in [19] was “inactive” each time. Also, the result in assay [8], in assay [9], in assay [10], in assay [13], in assay [14] and in [15] was inactive. Besides, the outcome in [17] was inactive.
In the case of `CCCCNC(=O)n1c(NC(=O)OC)nc2ccccc21`, the Potency in assay [1] is 13.6 µM (active) and 15.4 µM (active). The Potency result in assay [2], in [3], in assay [4], in [5], in [6] and in assay [20] was “inactive” each time. Moreover, the result in assay [7], in [8], in assay [9], in [10], in [11] and in assay [12] was inactive. Besides, the outcome in [13], in assay [14], in [15], in [16], in assay [17] and in assay [18] was inactive.
Take `CCN(CC)C(=O)/C(Cl)=C(\C)OP(=O)(OC)OC`: the Potency result in assay [1], in assay [2], in assay [3], in assay [4], in assay [5] and in [6] was “inactive” each time. Further, the Potency entry in assay [19] and in assay [20] was “inactive” throughout. Moreover, the result in assay [9], in [10], in assay [12], in assay [13], in assay [14] and in assay [15] was inactive. For the same compound, the call in assay [16], in assay [17] and in assay [18] was inactive.
On to `CCCCCCCCCCCOC(=O)c1ccccc1C(=O)OCCCCCCCCCCC`, for which the Potency entry in assay [1], in assay [2], in assay [3], in [4], in assay [5] and in assay [6] was “inactive” each time. Besides, the Potency entry in assay [19] and in [20] was “inactive” in each case. The compound was classed as inactive in [7], in [8], in assay [9], in assay [10], in assay [11] and in assay [12]. The call in assay [13], in assay [14], in assay [15], in [16], in [17] and in assay [18] was inactive.
